In PubChem BioAssay (NCATS):
Results filed as inconclusive are left out. Calls of active or inactive are those of the source. The call rests on the fitted dose curve; in most records, active means well fitted curve in the direction sought with a large enough effect; inconclusive means small, poorly fitted or top-dose-only effect, or another doubt; inactive means no such curve, though single readings can be large; an effect the other way counts as inactive or inconclusive.

How the values were obtained:
[1] = Quantitative High-Throughput drug screen in 47 multiple myeloma cell lines against the NCATS MIPE library collection: JIM3_ECACC cell viability assay (AID 1918963; further: nearly all actives have a fitted effect of over 35% in size)
In short: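 Steps: seed 500 cells per well; pin-transfer MIPE 4.0 library; incubate 48 h at 37C, 5% CO2, humidified; add CellTiter-Glo, 5 min room temperature; read luminescence.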

[2] = Quantitative High-Throughput drug screen in 47 multiple myeloma cell lines against the NCATS MIPE library collection: JJN3_DSMZ cell viability assay (AID 1918966; further: nearly all actives have a fitted effect of over 50% in size)
In short: (§1)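 Approved and investigational drugs from MIPE 4.0 were added by pin tool to 500 cells per well. After 48 hours at 37C, ATP-based CellTiter-Glo luminescence indicated remaining viability.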

[3] = Quantitative High-Throughput drug screen in 47 multiple myeloma cell lines against the NCATS MIPE library collection: H1112_PLB cell viability assay (AID 1918967; further: nearly all actives have a fitted effect of over 30% in size)
In short: as §1

[4] = Quantitative High-Throughput drug screen in 47 multiple myeloma cell lines against the NCATS MIPE library collection: Karpas25_ECACC cell viability assay (AID 1918968; further: nearly all actives have a fitted effect of over 35% in size)
In short: as §1

[5] = Quantitative High-Throughput drug screen in 47 multiple myeloma cell lines against the NCATS MIPE library collection: KMS12BM_JCRB cell viability assay (AID 1918971); further: nearly all actives have a fitted effect of over 35% in size
In short: (§2)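 qHTS of the MIPE 4.0 collection: 500 myeloma cells/well, 48 h drug exposure at 37C in 5% CO2, then CellTiter-Glo for 5 min at room temperature before luminescence reading.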

[6] = Quantitative High-Throughput drug screen in 47 multiple myeloma cell lines against the NCATS MIPE library collection: MOLP8_DSMZ cell viability assay (AID 1918977); further: nearly all actives have a fitted effect of over 45% in size
In short: (§3)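 500 cells/well; MIPE 4.0 drugs pin-transferred; 48 h, 37C, 5% CO2. CellTiter-Glo, 5 min RT, luminescence. Controls: DMSO 100%, media 0%.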

[7] = Quantitative High-Throughput drug screen in 47 multiple myeloma cell lines against the NCATS MIPE library collection: OCIMY1_PLB cell viability assay (AID 1918979); further: nearly all actives have a fitted effect of over 35% in size
In short: as §3

[8] = Quantitative High-Throughput drug screen in 47 multiple myeloma cell lines against the NCATS MIPE library collection: MM1R_ATCC cell viability assay (AID 1918981); further: nearly all actives have a fitted effect of over 35% in size
In short: as §3

[9] = Quantitative High-Throughput drug screen in 47 multiple myeloma cell lines against the NCATS MIPE library collection: LP1_DSMZ cell viability assay (AID 1918982); further: nearly all actives have a fitted effect of over 35% in size
In short: as §3

[10] = Quantitative High-Throughput drug screen in 47 multiple myeloma cell lines against the NCATS MIPE library collection: KMS27_JCRB cell viability assay (AID 1918970); conditions: KMS27 myeloma cells, CellTiter-Glo ATP viability, 48 h; viability (% of DMSO): at 45.8 µM (top of the series); further: nearly all actives have a fitted effect of over 30% in size
In short: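 ATP-based viability (CellTiter-Glo luminescence) is measured in cells treated 48 h with approved and investigational drugs at 37 °C. Controls are DMSO-only wells for full viability and media-only wells for none.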

[11] = Quantitative High-Throughput drug screen in 47 multiple myeloma cell lines against the NCATS MIPE library collection: KMS26_JCRB cell viability assay (AID 1918975); further: nearly all actives have a fitted effect of over 45% in size
In short: as §2

[12] = Quantitative High-Throughput drug screen in 47 multiple myeloma cell lines against the NCATS MIPE library collection: MMM1_PLB cell viability assay (AID 1918976); further: nearly all actives have a fitted effect of over 35% in size
In short: as §3

[13] = Quantitative High-Throughput drug screen in 47 multiple myeloma cell lines against the NCATS MIPE library collection: NCIH929_DSMZ cell viability assay (AID 1918978); further: nearly all actives have a fitted effect of over 35% in size
In short: as §3

[14] = Quantitative High-Throughput drug screen in 47 multiple myeloma cell lines against the NCATS MIPE library collection: MM1S_ATCC cell viability assay (AID 1918980); further: nearly all actives have a fitted effect of over 45% in size
In short: as §3

[15] = Quantitative High-Throughput drug screen in 47 multiple myeloma cell lines against the NCATS MIPE library collection: KMS20_JCRB cell viability assay (AID 1918973); further: nearly all actives have a fitted effect of over 45% in size
In short: as §1

[16] = Quantitative High-Throughput drug screen in 47 multiple myeloma cell lines against the NCATS MIPE library collection: INA6_PLB cell viability assay (AID 1918965; further: nearly all actives have a fitted effect of over 55% in size)
In short: (§4)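 CellTiter-Glo luminescence (ATP) after 48 h compound exposure, 37C/5% CO2; 500 cells/well; MIPE 4.0 approved/investigational drugs pinned in; DMSO = 100%, media only = 0% viability.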

[17] = Quantitative High-Throughput drug screen in 47 multiple myeloma cell lines against the NCATS MIPE library collection: KMS12PE_JCRB cell viability assay (AID 1918972); further: nearly all actives have a fitted effect of over 30% in size
In short: as §4

Measured: Potency
Potency means the concentration at half of the fitted maximal effect.

Cc1ccccc1C(=O)Nc1ccc(C(=O)N2CCCC(O)c3cc(Cl)ccc32)c(C)c1 (stereo unspecified)
active: [2] 13.2 µM | [4] 14.8 µM | [9] 18.7 µM
inactive: [1] | [3] | [5] | [6] | [7] | [8]

Cn1cc(C[C@@H](N)C(=O)O)c2ccccc21
active: [5] 2.29 µM | [12] 0.645 µM | [6] 0.115 µM
inactive: [1] | [3] | [4] | [10] | [11] | [13] | [7] | [14]

NC[C@H]1O[C@H](O[C@H]2[C@@H](O)[C@@H](O[C@H]3O[C@H](CO)[C@@H](O)[C@H](N)[C@@H]3O)[C@H](N)C[C@@H]2N)[C@H](N)C[C@H]1O
active: [2] 1.87 µM | [12] 2.09 µM
not listed: [5] | [6] | [13] | [16] | [17]
inactive: all other assays above

Nc1nc(=O)n([C@H]2CSC(CO)O2)cc1F (stereo partly specified)
not listed: [3] | [6] | [8] | [12] | [14] | [16] | [17]
inactive: all other assays above

CC(=O)N[C@@H]1[C@H](O[C@@H]2c3ccc(c(Cl)c3)Oc3cc4cc(c3O[C@H]3O[C@H](CO)[C@@H](O)[C@H](O)[C@H]3NC(=O)CCCCCCCC(C)C)Oc3ccc(cc3Cl)C[C@H]3NC(=O)[C@H](N)c5ccc(O)c(c5)Oc5cc(O)cc(c5)[C@H](NC3=O)C(=O)N[C@H]4C(=O)N[C@H]3C(=O)N[C@@H]2C(=O)N[C@@H](C(=O)O)c2cc(O)cc(O[C@H]4O[C@H](CO)[C@@H](O)[C@H](O)[C@H]4O)c2-c2cc3ccc2O)O[C@H](CO)[C@@H](O)[C@@H]1O
not listed: [2] | [3] | [9] | [12] | [14] | [15]
inactive: all other assays above

C[C@](Cc1c[nH]c2ccccc12)(NC(=O)OC1C2CC3CC(C2)CC1C3)C(=O)NC[C@H](NC(=O)CCC(=O)O)c1ccccc1 (stereo partly specified)
inactive: [1] | [2] | [5] | [11] | [7] | [8] | [9]

CCCc1nc(C(C)(C)O)c(C(=O)O)n1Cc1ccc(-c2ccccc2-c2nn[nH]n2)cc1
not listed: [3] | [6] | [8] | [11] | [12] | [14] | [16]
inactive: all other assays above

NC(=O)c1ncn([C@@H]2O[C@H](CO)[C@@H](O)[C@@H]2O)c1N
active: [12] 2.64 µM
not listed: [4] | [6] | [15] | [16] | [17]
inactive: all other assays above

CC(=O)C1=C(O)C=C2Oc3c(C(C)=O)c(O)c(C)c(O)c3C2(C)C1=O (stereo unspecified)
inactive: [1] | [16] | [3] | [5] | [7] | [14]

CCOC(=O)C=C[C@H](C[C@@H]1CCNC1=O)NC(=O)[C@@H](CC(=O)[C@@H](NC(=O)c1cc(C)on1)C(C)C)Cc1ccc(F)cc1
not listed: [5] | [6] | [12] | [15] | [16]
inactive: all other assays above

COC(=O)[C@@H]1[C@H]2C[C@@H]3c4[nH]c5ccccc5c4CCN3C[C@@H]2CC[C@@H]1O
not listed: [2] | [5] | [7] | [12] | [15]
inactive: all other assays above

O=S(=O)(O)CCSSCCS(=O)(=O)O
inactive: [1] | [16] | [3] | [4] | [10] | [11] | [8] | [9]
active: [14] 18.7 µM

CC(=O)OC[C@@H]1O[C@@H](n2ccc(=O)[nH]c2=O)[C@H](OC(C)=O)[C@H]1OC(C)=O
not listed: [4] | [12] | [15] | [16]
inactive: all other assays above

Nc1ccn(C2CO[C@H](CO)O2)c(=O)n1 (stereo partly specified)
active: [1] 3.32 µM | [5] 0.833 µM | [12] 4.69 µM
inactive: [3] | [4] | [10] | [7] | [8] | [9]

Cc1cc(-c2nnc3n2CCCCC3)c(C)n1-c1ccccc1
inactive: [1] | [16] | [3] | [4] | [9]
active: [17] 20.9 µM | [12] 14.8 µM | [7] 0.0012 µM

CN1[C@H]2CC(OC(=O)[C@@H](CO)c3ccccc3)C[C@H]1[C@H]1O[C@H]12 (stereo partly specified)
active: [15] 0.007 µM
not listed: [2] | [5] | [12] | [16]
inactive: all other assays above

CC(C=CC=C(C)C=CC1=C(C)CCCC1(C)C)=CC=CC=C(C)C=CC=C(C)C=CC1=C(C)CCCC1(C)C
active: [2] 14.8 µM | [4] 16.6 µM | [10] 11.8 µM | [11] 13.2 µM | [12] 14.8 µM | [14] 5.9 µM | [8] 16.6 µM
inactive: [1] | [5] | [9]

O=C1c2c(O)cccc2[C@@H]([C@@H]2O[C@H](CO)[C@@H](O)[C@H](O)[C@H]2O)c2cc(CO)cc(O)c21
not listed: [2] | [6] | [12] | [13] | [14] | [15]
inactive: all other assays above

Cc1cn([C@@H]2O[C@H](CO)[C@@H](O)[C@H]2F)c(=O)[nH]c1=O
inactive: [1] | [16] | [3] | [4] | [13] | [7] | [8]
active: [17] 13.2 µM

O=C(O)C(=O)Nc1cccc(C2=NN=N[N]2)c1
inactive: [1] | [16] | [3] | [4] | [10] | [5] | [17] | [13] | [9]

CC1(C)[C@H](O[C@H]2O[C@H](C(=O)O)[C@@H](O)[C@H](O)[C@H]2O[C@@H]2O[C@H](C(=O)O)[C@@H](O)[C@H](O)[C@H]2O)CC[C@@]2(C)[C@H]1CC[C@]1(C)[C@H]2C(=O)C=C2[C@H]3C[C@@](C)(C(=O)O)CC[C@]3(C)CC[C@]21C
inactive: [1] | [3] | [4] | [10] | [5] | [17] | [11] | [13] | [7]

CC(C)n1cnc2c(NCCc3ccc(O)cc3)nc(-c3csc4ccccc34)nc21
active: [1] 9.35 µM | [16] 20.9 µM | [3] 13.2 µM | [4] 4.18 µM | [11] 11.8 µM | [7] 20.9 µM | [14] 0.743 µM | [8] 7.43 µM | [9] 16.6 µM

C[C@@H]1[C@H](C)CC[C@]2(C(=O)O)CC[C@]3(C)C(=CC[C@@H]4[C@@]5(C)C[C@@H](O)[C@H](O)[C@@](C)(CO)[C@H]5CC[C@]43C)[C@@H]12
not listed: [2] | [5] | [6] | [8] | [12] | [14] | [16]
inactive: all other assays above

O=C(NC1CC1)c1cccc(-c2ccc3c(NC(=O)C4CC4)n[nH]c3c2)c1
inactive: [17]
active: [1] 11.8 µM | [16] 5.26 µM | [3] 6.62 µM | [5] 8.33 µM | [11] 2.64 µM | [13] 16.6 µM | [14] 0.332 µM | [8] 1.48 µM

CC[C@H]1OC(=O)[C@H](C)[C@@H](O[C@H]2C[C@@](C)(OC)[C@@H](O)[C@H](C)O2)[C@H](C)[C@@H](O[C@@H]2O[C@H](C)C[C@H](N(C)C)[C@@H]2O)[C@](C)(OC)C[C@@H](C)C(=O)[C@H](C)[C@@H](O)[C@]1(C)O
not listed: [2] | [5] | [6] | [14] | [15]
inactive: all other assays above

OCCN1C[C@H](O)[C@@H](O)[C@H](O)[C@@H]1CO
not listed: [2] | [6] | [7] | [12] | [14] | [15] | [16]
inactive: all other assays above

COC1=C(OC)C(=O)C(CC=C(C)CCC=C(C)CCC=C(C)CCC=C(C)CCC=C(C)CCC=C(C)CCC=C(C)CCC=C(C)CCC=C(C)CCC=C(C)C)=C(C)C1=O
not listed: [2] | [5] | [7] | [12] | [14] | [15]
inactive: all other assays above

CN[C@H](CC(C)C)C(=O)N[C@H]1C(=O)N[C@@H](CC(N)=O)C(=O)N[C@@H]2C(=O)N[C@H]3C(=O)N[C@H](C(=O)N[C@H](C(=O)O)c4cc(O)cc(O)c4-c4cc3ccc4O)[C@H](O)c3ccc(c(Cl)c3)Oc3cc2cc(c3O[C@@H]2O[C@H](CO)[C@@H](O)[C@H](O)[C@@H]2O[C@H]2C[C@](C)(N)[C@H](O)[C@H](C)O2)Oc2ccc(cc2Cl)[C@H]1O
not listed: [4] | [5] | [10] | [12] | [14] | [15] | [16]
inactive: all other assays above

Cc1ccc(O)c(C(CCN(C(C)C)C(C)C)c2ccccc2)c1 (stereo unspecified)
inactive: [1] | [2] | [3] | [4] | [5] | [17] | [13] | [7] | [14]

Cc1cncc2cccc(S(=O)(=O)N3CCCN(C(=O)CN)C[C@@H]3C)c12
active: [16] 16.6 µM | [3] 20.9 µM | [10] 0.418 µM | [17] 16.6 µM | [13] 18.7 µM
inactive: [1] | [5] | [11] | [8] | [9]
